ATXN viability: cell viability loss in ATXN counter-screen; S2 cells (HEK-293 line with an ATXN2-luciferase reporter) viability, CellTiter-Fluor protease fluorescence, 24 h; Potency, µM (series often up to 56.7 µM), actives largely listed as cytotoxic; 0.49% of 400,000 active; AID 651635; further: nearly all actives have a fitted effect of over 40% in size
ATXN2 expr inh: reduces ATXN2 reporter expression in HEK-293 cells | HEK-293 ATXN2-luciferase reporter, luminescence, 24 h | Potency, µM (highest dose often 57 µM), without a hit: at the highest dose activity change, negative = inhibition, usual class: inhibitors | 0.72% of 360,000 active | AID 1745845; further: on the % scale 0 is the no-effect control and ±100 the full control effect; nearly all actives have a fitted effect of over 55% in size
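ATXN2-luciferase reporter cells (luciferase flanked by upstream and downstream ATXN2 gene portions) were treated 24 h at 37 °C with compounds at up to 57 uM. SteadyGlo luminescence gave expression; GF-AFC fluorescence gave viability.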
A549 viability: kills or reduces viability of A549 cells in Nrf2 counter-screen; A549 ARE-Fluc cells, CellTiter-Fluor viability, 18-24 h; Potency, µM (series often up to 46 µM), for the others: at the highest dose activity change, negative = cytotoxicity, hits mostly inhibitors; 0.16% of 390,000 active; AID 504648; further: on the % scale 0 is the no-effect control and ±100 the full control effect
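A549 ARE_Fluc cells in 5% FBS OPTI-MEM were exposed to compounds in concentration-response for 18-24 h at 37 deg C. Viability was read by CellTiter-Fluor fluorescence (Ex 405/Em 525) after 30 min, before the luciferase read.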
HepG2 viability: HepG2 cytotoxicity, counter-screen for TGF-b inhibitors. 0.76% of 410,000 active. HepG2 CAGA-GFP viability, ATP luminescence, 18 h. Potency, µM (doses to about 46.1 µM), inactives show at the highest dose activity change, negative = cytotoxicity, most hits filed as cytotoxic
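HepG2 CAGA-GFP cells (1000/well, DMEM with 1% FBS) received compound, then TGF-beta at 500 pg/mL final, and were incubated 18 hours at 37 degrees C. Viability was read by CellTiter-Glo luminescence. Media-only wells were set as complete cell-killing and DMSO as no toxicity.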
Nrf2 block: Nrf2 pathway inhibition; A549 ARE-Fluc reporter, luciferase luminescence, 18-24 h; Potency, µM (series often up to 46 µM), inactives show at the top dose activity change, negative = inhibition, most hits filed as inhibitors; 2.1% of 360,000 active; AID 504444; further: on the % scale 0 is the no-effect control and ±100 the full control effect; nearly all actives have a fitted effect of over 60% in size
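Cells were seeded and rested 2 h, then exposed to compounds for 18-24 h. CellTiter-Fluor was read first as a viability measure. BugLite was added 15 min before the final luminescent read of ARE-luciferase activity in A549 cells.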
TGFb SMAD3 inh: inhibitors of TGF-b signaling; HepG2 CAGA-GFP TGF-b/SMAD3 reporter, GFP fluorescence, 18 h; TGF-beta stimulated, 500 pg/mL final; Potency, µM (series often up to 46.1 µM), without a hit: top-dose activity, negative = inhibition, hits mostly inhibitors; 1.2% of 410,000 active; AID 588855; further: on the % scale 0 is the no-effect control and ±100 the full control effect; nearly all actives have a fitted effect of over 65% in size
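GFP signal (ex488/em500-530) from TGF-beta-stimulated HEPG2 CAGA-GFP cells, 500 pg/mL final, 18 h at 37 degrees C in DMEM plus 1% FBS, normalized to unstimulated and DMSO-stimulated controls.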
The depositor's hits bear a star; i = inactive; ? = inconclusive; . = not tested or not shown; [ ] = remark or other dose. A selection: hits, their analogues and other compounds. The true share with any hit is near 3.8%. The call rests on the fitted dose curve; in most records, active means well fitted curve in the direction sought with a large enough effect; inconclusive means small, poorly fitted or top-dose-only effect, or another doubt; inactive means no such curve, though single readings can be large; an effect the other way counts as inactive or inconclusive. Potency means the concentration at half of the fitted maximal effect.

SMILES	ATXN viability	ATXN2 expr inh	A549 viability	HepG2 viability	Nrf2 block	TGFb SMAD3 inh
COc1ccc(NC(=O)CSc2nc(-c3ccccc3)[nH]c2-c2ccccc2)cc1OC	?	?	-18.5%	-43.7%	16.4µM*	?
Cc1ccc2c(c1)nnn2C1CCN(CC(=O)N(c2ccccc2)c2ccccc2)CC1	?	.	?	-50.7%	14.6µM*	?
CCOC(=O)c1ccc(N2C(=O)c3n[nH]c(-c4ccco4)c3C2c2cccc(F)c2)cc1 (stereo unspecified)	?	?	?	15.8µM*	20.6µM*	?
O=C(Nc1ccc(Cl)c(Cl)c1)c1cccc(S(=O)(=O)NCc2cccnc2)c1	?	?	-22.8%	-23.1%	14.6µM*	?
CC(C)[C@H](NC(=O)Cc1ccccc1)C(=O)OCc1cc(=O)n2c(n1)sc1ccccc12	i	6.3%	0.1%	-24.5%	0.6%	15.8µM*
O=C(/C=C/c1ccco1)Nc1ccc(-c2nc3ccccc3[nH]2)cc1	?	?	23.1µM*	0.0%	-4.5%	4.2%
COCCCNC(=O)c1ccc([N+](=O)[O-])cc1	i	12.0%	-1.3%	1.9%	17.5%	1.7%
O=S(=O)(c1ccc2c(c1)OCCO2)N1CCN(S(=O)(=O)c2cc(F)c(Br)cc2F)CC1	.	.	1.9%	.	-0.5%	.
COc1ccc(NS(=O)(=O)c2ccc(C(=O)N3CCN(Cc4ccccc4)CC3)cc2)cc1	?	.	-9.4%	0.0%	20.6µM*	2.0%
Cc1ccc(C(=O)N2CCN(c3ccc(NC(=O)COc4ccccc4C)cc3)CC2)cc1	i	-34.3%	?	-18.5%	20.6µM*	-20.2%
O=[N+]([O-])c1ccc(S(=O)(=O)Nc2ccncc2)cc1	i	-6.3%	4.4%	-1.0%	-12.4%	0.5%
Cc1nn(CC(=O)N2CCOCC2)c(=O)c2c1sc1ccccc12	i	6.0%	-3.2%	5.9%	10.4%	10.1%
COc1ccc(-c2noc(CCC(=O)Nc3ccc(C(F)(F)F)cc3)n2)cc1	?	-20.3%	-6.2%	-24.1%	18.4µM*	-15.1%
CC(C)(C)c1ccc(C(=O)N2CCC(=O)N([C@H](COCc3ccccc3)Cc3ccccc3)CC2)cc1	.	31.6µM*	.	.	.	.
O=C(CNc1ccccc1)N/N=C/c1ccc([N+](=O)[O-])cc1	i	3.4%	-11.4%	5.4%	-6.4%	-0.9%
CCSc1nnc(NC(=O)NC(C)(C(F)(F)F)C(F)(F)F)s1	i	-16.3%	-5.1%	-41.5%	?	?
CN(C)c1cc[n+](CC(=O)Nc2ccc(Oc3ccccc3)cc2)cc1	?	?	-16.3%	-4.9%	23.1µM*	-0.3%
CN(C)CCN(Cc1ccccc1)C(c1cc2ccccc2o1)c1nnnn1C(C)(C)C (stereo unspecified)	?	-14.2%	.	.	.	.
COc1ccc(C(=O)Nc2ccc(Cl)cc2C(=O)N2CCCC(C)C2)cc1 (stereo unspecified)	i	-10.6%	9.6%	-24.9%	-5.3%	-6.6%
COc1ccccc1/C=C/C(=O)OCC(=O)Nc1ccc(Cl)cn1	i	25.1µM*	?	-18.0%	?	-10.7%
COc1ccc2nc(NC(=O)C3CCN(S(=O)(=O)c4cccc5nsnc45)CC3)sc2c1	i	?	-20.1%	-32.8%	16.4µM*	-3.8%
Cc1ccccc1NC(=S)N1CCN(c2ccccc2)CC1	i	-3.9%	3.9%	-3.8%	-23.4%	5.2%
Cc1cc(C(=O)COC(=O)c2cccc(O)c2)c(C)n1C1CC1	i	?	-1.1%	-1.5%	13µM*	4.9%
O=C(CN1C(=O)NC(c2ccccc2)(c2ccccc2)C1=O)NC1CCCCC1	i	5.9%	-0.6%	-1.2%	-2.3%	-14.5%
O=C(COc1ccccc1)Nc1nnc(S(=O)(=O)N2CCCCCC2)s1	i	7.5%	4.7%	-9.9%	-21.8%	-6.7%
SMILES	ATXN viability	ATXN2 expr inh	A549 viability	HepG2 viability	Nrf2 block	TGFb SMAD3 inh
COc1ccc(C(=O)N/N=C(\Cc2ncc[nH]2)c2ccccc2)cc1	i	-30.7%	-8.3%	-4.6%	?	-1.7%
Oc1ccc(Br)cc1-c1nc2cnccn2c1NC1CCCC1	i	-16.1%	-18.8%	11.2µM*	?	-28.3%
CCCCOC(=O)c1ccc(NS(=O)(=O)c2c(C)nc3scc(C)n3c2=O)cc1	i	-7.9%	-8.6%	-28.6%	16.4µM*	11.2µM*
Cc1cccc(-c2nnc(-c3cccc(NC(=O)Cc4cccs4)c3)o2)c1	i	48.4%	?	-9.6%	20.6µM*	-27.4%
CC[n+]1c(/C=C/c2c[nH]c3ccccc23)ccc2cc(C)ccc21	?	?	?	-33.9%	?	70.7%
CC(=O)OCC(=O)[C@@]1(O)[C@H](C)C[C@H]2[C@@H]3C=C(C)C4=Cc5c(cnn5-c5ccccc5)C[C@]4(C)[C@@H]3[C@@H](O)C[C@@]21C	.	27.3µM*	.	.	.	.
NC(=S)n1[nH]c(-c2ccc([N+](=O)[O-])cc2)c(N=Nc2ccc(Cl)cc2)c1=O	i	?	?	2.51µM*	5.17µM*	2.51µM*
CCc1ccc(C(=O)N2CCC(c3nc(-c4ccc(S(=O)(=O)N5CCCC5)cc4)no3)CC2)cc1	.	.	-19.4%	-9.2%	11.6µM*	?
COc1cc(-c2noc(C)c2C#CCO)cc(OC)c1OC	i	-1.9%	9.1%	-16.5%	-23.3%	12.0%
COc1cccc(C2c3c(-c4ccccc4)n[nH]c3C(=O)N2c2ccc(C(=O)O)cc2)c1 (stereo unspecified)	i	2.4%	7.1%	-2.6%	-1.5%	?
COc1cc(-c2nc(-c3ccccc3)c(-c3ccc(Br)cc3)[nH]2)cc(OC)c1O	?	?	-14.1%	-70.3%	-17.0%	12.6µM*
CCc1ccc(-c2nn(CC(=O)NC3CCCCC3)c3c2cnc2ccc(C)cc23)cc1	i	10.0%	5.2%	2.1%	22.6%	-4.1%
CCOc1cc(S(=O)(=O)Nc2cc(C)cc(C)c2)ccc1Cl	?	?	-12.9%	-101.3%	?	22.4µM*
CCCn1nc([N+](=O)[O-])c(C(C#N)c2nc3ccccc3o2)c(Cl)c1=O (stereo unspecified)	i	38.5%	?	-33.4%	10.0%	?
COC(=O)[C@@]12CCCN1[C@H](c1ccc(-c3cccc(Cl)c3)cc1)[C@H]1C(=O)N(C)C(=O)[C@H]12	?	-29.1%	-4.2%	-27.3%	-0.9%	?

High-throughput results (PubChem BioAssay)
